# Results taken from PubChem BioAssay (NCATS).
# Results filed as inconclusive are left out. A call without a number means that no potency is given here. Unmarked numbers belong to inactive results. The source made the active and inactive calls. The call rests on the fitted dose curve; in most records, active means well fitted curve in the direction sought with a large enough effect; inconclusive means small, poorly fitted or top-dose-only effect, or another doubt; inactive means no such curve, though single readings can be large; an effect the other way counts as inactive or inconclusive.
# Tests used:
# [1] = NS1 protein of Zika virus - qHTS assay to identify small molecule inhibitors in human HEK 293 cells (AID 1347053); further: series mostly up to about 46 µM; nearly all actives have a fitted effect of over 55% in size
# Procedure, shortened: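 Compound-treated (1 h pre-infection) HEK 293 cells infected with ZIKV MR766, MOI = 0.5; after 24 h at 37 C, NS1 read by TR-FRET; data normalized to uninfected and infected controls.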
# [2] = qHTS of pediatric cancer cell lines to identify multiple opportunities for drug repurposing: Primary screen for TC32 cells (AID 1347089); further: nearly all actives have a fitted effect of over 60% in size
# Procedure, shortened: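 Luminescent ATP read-out (CellTiter-Glo) of metabolically active TC32 cells after 48 h exposure. Concentration-response curves came from 11-point (MIPE, 0.78 nM–46 µM) or 8-point (NPC, 0.59 nM–46 µM) primary titrations; follow-up used 11 points.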
# [3] = qHTS of pediatric cancer cell lines to identify multiple opportunities for drug repurposing: Primary screen for DAOY cells (AID 1347090); further: series mostly up to about 46 µM; nearly all actives have a fitted effect of over 55% in size
# Procedure, shortened: (§1)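 Viability measured as metabolically active cells via CellTiter-Glo luminescence following 48 hours of compound exposure, 11-point dilutions in confirmatory testing. 500-1,000 cells/well plated 5 hours before dosing; controls were DMSO and 2.3 µM bortezomib.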
# [4] = qHTS of pediatric cancer cell lines to identify multiple opportunities for drug repurposing: Primary screen for SJ-GBM2 cells (AID 1347091)
# Procedure, shortened: as §1
# [5] = qHTS of pediatric cancer cell lines to identify multiple opportunities for drug repurposing: Primary screen for A673 cells (AID 1347092); further: nearly all actives have a fitted effect of over 45% in size; further: potency means the concentration at half of the fitted maximal effect
# Procedure, shortened: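 Cell viability of A673 measured by CellTiter-Glo ATP luminescence after 48 hours compound exposure. Dilution series spanned 0.78 nM to 46 µM (MIPE, 11-point) or 0.59 nM to 46 µM (NPC, 8-point); bortezomib 2.3 uM positive control.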
Structure (SMILES),Potency [1],Potency [2],Potency [3],Potency [4],Potency [5],"activity change, negative = inhibition [1]","activity change, negative = cytotoxic [2]","activity change, negative = cytotoxic [3]","activity change, negative = cytotoxic [4]","activity change, negative = cytotoxic [5]"
CS(=O)(=O)c1ccc([C@@H](O)[C@@H](CF)NC(=O)C(Cl)Cl)cc1,inactive,inactive,inactive,inactive,inactive,–,–,–,–,–
O=C(O)c1ccccn1,inactive,inactive,inactive,inactive,inactive,–,–,–,–,–
CC[C@@]1(c2ccccc2)NC(=O)N(C)C1=O,inactive,inactive,inactive,inactive,inactive,–,–,–,–,–
COc1ccccc1O,inactive,inactive,inactive,inactive,inactive,–,–,–,–,–
COc1ccc2c(c1)C(=O)N(CCc1ccc(S(=O)(=O)NC(=O)NC3CCCCC3)cc1)C(=O)C2(C)C,inactive,inactive,inactive,inactive,inactive,–,–,–,–,–
Nc1ccc(S(=O)(=O)Nc2nccs2)cc1,inactive,inactive,inactive,inactive,inactive,–,–,–,–,–
COc1cc(C(=O)N2CCOCC2)cc(OC)c1OC,inactive,inactive,inactive,inactive,inactive,–,–,–,–,–
CN(C)CCN(Cc1ccccc1)c1ccccn1,inactive,inactive,inactive,inactive,inactive,–,–,–,–,–
N[C@H](C(=O)O)c1ccc(O)cc1,inactive,inactive,inactive,inactive,inactive,–,–,–,–,–
[O-][n+]1cccc(CO)c1,inactive,inactive,inactive,inactive,inactive,–,–,–,–,–
CCOc1nc2cccc(C(=O)O)c2n1Cc1ccc(-c2ccccc2-c2nn[nH]n2)cc1,inactive,inactive,inactive,inactive,inactive,–,–,–,–,–
NCCNCCNCCN,inactive,inactive,inactive,inactive,inactive,–,–,–,–,–
CC(C)(O)c1ccccc1CC[C@@H](SCC1(CC(=O)O)CC1)c1cccc(/C=C/c2ccc3ccc(Cl)cc3n2)c1,inactive,inactive,inactive,inactive,inactive,–,–,–,–,–
O=S(=O)(O)NC1CCCCC1,inactive,inactive,inactive,inactive,inactive,–,–,–,–,–
C[C@@H]1C[C@H]2[C@@H]3C[C@H](F)C4=CC(=O)C=C[C@]4(C)[C@@]3(F)[C@@H](O)C[C@]2(C)[C@@]1(O)C(=O)CO,inactive,inactive,inactive,inactive,inactive,–,–,–,–,–
O=C(O)c1ccccc1O,inactive,inactive,inactive,inactive,inactive,–,–,–,–,–
O=C(O)CC(O)C(=O)O (stereo not given),inactive,inactive,inactive,inactive,inactive,–,–,–,–,–
COC(=O)[C@H]1[C@H]2C[C@@H]3c4[nH]c5cc(OC)ccc5c4CCN3C[C@H]2C[C@@H](OC(=O)COc2ccc(OC)cc2)[C@@H]1OC,inactive,inactive,inactive,inactive,inactive,–,–,–,–,–
CO/N=C(\C(=O)N[C@@H]1C(=O)N2C(C(=O)O)=C(CSc3nc(=O)c(O)nn3C)CS[C@H]12)c1csc(N)n1,inactive,inactive,inactive,inactive,inactive,–,–,–,–,–
O=C1NS(=O)(=O)c2ccccc21,inactive,inactive,inactive,inactive,inactive,–,–,–,–,–
C[C@H](N)[C@H](O)c1cccc(O)c1,inactive,inactive,inactive,inactive,inactive,–,–,–,–,–
C[C@@H](O)[C@H](N)C(=O)O,inactive,inactive,inactive,inactive,inactive,–,–,–,–,–
CC12CCC(CC1)C(C)(C)O2,inactive,inactive,inactive,inactive,inactive,–,–,–,–,–

Structure (SMILES),Potency [1],Potency [2],Potency [3],Potency [4],Potency [5],"activity change, negative = inhibition [1]","activity change, negative = cytotoxic [2]","activity change, negative = cytotoxic [3]","activity change, negative = cytotoxic [4]","activity change, negative = cytotoxic [5]"
Cc1c(Cl)cccc1Nc1ccccc1C(=O)O,inactive,inactive,inactive,inactive,inactive,–,–,–,–,–
NCCNCCNCCNCCN,–,–,–,–,–,-10.7% [at 9.2 µM],6.7% [at 9.17 µM],-7.74% [at 9.22 µM],0.237% [at 9.22 µM],0.711% [at 9.22 µM]
CCCCC(CC)COC(=O)c1ccccc1O (stereo not given),inactive,inactive,inactive,inactive,inactive,–,–,–,–,–
CN(C)CCCO[C@@H]1[C@H]2OC(C)(C)O[C@H]2O[C@@H]1C(O)CO (stereo not given in full),inactive,inactive,inactive,inactive,inactive,–,–,–,–,–
CC1(C)CO[C@@H](CC(=O)O)CN1,inactive,inactive,inactive,inactive,inactive,–,–,–,–,–
O=C1c2c(O)cccc2Cc2cccc(O)c21,inactive,inactive,inactive,inactive,inactive,–,–,–,–,–
Cc1ncc([N+](=O)[O-])n1CC(O)CCl (stereo not given),inactive,inactive,inactive,inactive,inactive,–,–,–,–,–
CC(=O)Oc1c(C)c(C)c2c(c1C)CC[C@@](C)(CCC[C@H](C)CCC[C@H](C)CCCC(C)C)O2,inactive,inactive,inactive,inactive,inactive,–,–,–,–,–
OCC(O)CN1CCN(c2ccccc2)CC1 (stereo not given),inactive,inactive,inactive,inactive,inactive,–,–,–,–,–
c1ccc2c(CC3=NCCN3)cccc2c1,inactive,inactive,inactive,inactive,inactive,–,–,–,–,–
C/C(=C(\CCOP(=O)(O)O)SC(=O)c1ccccc1)N(C=O)Cc1cnc(C)nc1N,–,–,–,–,–,3.35% [at 4.81 µM],9.22% [at 4.81 µM],7.92% [at 4.84 µM],25.6% [at 4.84 µM],-0.171% [at 4.84 µM]
Nc1ccc(S(=O)(=O)Nc2ccc(Cl)nn2)cc1,inactive,inactive,inactive,inactive,inactive,–,–,–,–,–
NS(=O)(=O)c1cc2c(cc1Cl)NC(CSCc1ccccc1)=NS2(=O)=O,inactive,inactive,inactive,inactive,inactive,–,–,–,–,–
O=c1cc[nH]c(=O)[nH]1,inactive,inactive,inactive,inactive,inactive,–,–,–,–,–
COc1ccc(S(=O)(=O)Nc2nnc(CC(C)C)s2)cc1,inactive,inactive,inactive,inactive,inactive,–,–,–,–,–
Cc1cccc(C)c1NC(=O)CN(CC(=O)O)CC(=O)O,inactive,inactive,inactive,inactive,inactive,–,–,–,–,–
CC(COc1ccccc1)NC(C)C(O)c1ccc(O)cc1 (stereo not given),inactive,inactive,inactive,inactive,inactive,–,–,–,–,–
CCOC(=O)c1ccc(O)cc1,inactive,inactive,inactive,inactive,inactive,–,–,–,–,–
CCOC(CN1CCN(CC(C)C(=O)c2ccccc2)CC1)c1ccccc1 (stereo not given),inactive,inactive,inactive,inactive,inactive,–,–,–,–,–
CCOC(=O)[C@H](CCc1ccccc1)N[C@@H](C)C(=O)N1C(=O)N(C)C[C@H]1C(=O)O,inactive,inactive,inactive,inactive,inactive,–,–,–,–,–
CC(=O)Nc1ccc(/C=N/NC(N)=S)cc1,inactive,inactive,inactive,inactive,inactive,–,–,–,–,–
Oc1cccc(O)c1,inactive,inactive,inactive,inactive,inactive,–,–,–,–,–
CN1CCOC(c2ccccc2)c2ccccc2C1 (stereo not given),inactive,inactive,inactive,inactive,inactive,–,–,–,–,–

Structure (SMILES),Potency [1],Potency [2],Potency [3],Potency [4],Potency [5],"activity change, negative = inhibition [1]","activity change, negative = cytotoxic [2]","activity change, negative = cytotoxic [3]","activity change, negative = cytotoxic [4]","activity change, negative = cytotoxic [5]"
CCOc1ccc2ccccc2c1C(=O)N[C@@H]1C(=O)N2[C@@H]1SC(C)(C)[C@@H]2C(=O)O,inactive,inactive,inactive,inactive,inactive,–,–,–,–,–
O=S(=O)(O)c1cc(I)c(O)c2ncccc12,inactive,inactive,inactive,inactive,inactive,–,–,–,–,–
CC1(C)Oc2ccc(C#N)cc2[C@@H](N2CCCC2=O)[C@@H]1O,inactive,inactive,inactive,inactive,inactive,–,–,–,–,–
CN1CCCCC1CCN1c2ccccc2Sc2ccc(S(C)=O)cc21 (stereo not given),inactive,inactive,inactive,inactive,inactive,–,–,–,–,–
CC(O)CN(CCN(CC(C)O)CC(C)O)CC(C)O (stereo not given),inactive,inactive,inactive,inactive,inactive,–,–,–,–,–
N[C@@H](CSCCCO)C(=O)O,inactive,inactive,inactive,inactive,inactive,–,–,–,–,–
NS(=O)(=O)c1cc2c(cc1C(F)(F)F)NC(Cc1ccccc1)NS2(=O)=O (stereo not given),inactive,inactive,inactive,inactive,inactive,–,–,–,–,–
C=CCn1c(=O)n([C@@H]2O[C@H](CO)[C@@H](O)[C@H]2O)c2nc(N)[nH]c(=O)c21,inactive,inactive,inactive,inactive,inactive,–,–,–,–,–
C[C@@H]1CC[C@@]2(OC1)O[C@H]1C[C@H]3[C@@H]4CC[C@H]5C[C@@H](O)CC[C@]5(C)[C@H]4CC(=O)[C@]3(C)[C@H]1[C@@H]2C,–,–,–,–,–,-2.82% [at 4.81 µM],10.8% [at 4.81 µM],10.7% [at 4.84 µM],26.5% [at 4.84 µM],9.64% [at 4.84 µM]
N[C@H]1C(O)O[C@H](CO)[C@@H](O)[C@@H]1O (stereo not given in full),inactive,inactive,inactive,inactive,inactive,–,–,–,–,–
CCCCCCCCCCCCCCCCCCOCC(O)CO (stereo not given),inactive,inactive,inactive,inactive,inactive,–,–,–,–,–
C[C@@H]1CCN(C(=O)[C@H](CCCN=C(N)N)NS(=O)(=O)c2cccc3c2NC[C@H](C)C3)[C@@H](C(=O)O)C1,inactive,inactive,inactive,inactive,inactive,–,–,–,–,–
CCCCN(CCCC)CCCOC(=O)c1ccc(N)cc1,inactive,inactive,inactive,inactive,inactive,–,–,–,–,–
CC1(C)[C@@H]2CC[C@@]1(C)C(=O)C2,inactive,inactive,inactive,inactive,inactive,–,–,–,–,–
CC1(C)OC(=O)NC1=O,inactive,inactive,inactive,inactive,inactive,–,–,–,–,–
O=C(O)[C@H](O)c1ccccc1,inactive,inactive,inactive,inactive,inactive,–,–,–,–,–
C[C@@H]1CN(c2c(F)c(F)c3c(=O)c(C(=O)O)cn(C4CC4)c3c2F)C[C@H](C)N1,inactive,inactive,inactive,inactive,inactive,–,–,–,–,–
OCC(CO)N[C@H]1C[C@](O)(CO)[C@@H](O)[C@H](O)[C@H]1O,inactive,inactive,inactive,inactive,inactive,–,–,–,–,–
CCC(=O)Nc1ccc(O)cc1,inactive,inactive,inactive,inactive,inactive,–,–,–,–,–
COc1ccc2cc1Oc1cc3c(cc1OC)CC[N+](C)(C)[C@H]3Cc1ccc(cc1)Oc1c(OC)c(OC)cc3c1[C@@H](C2)[N+](C)(C)CC3,inactive,inactive,inactive,inactive,inactive,–,–,–,–,–
O=C1O[C@H]([C@@H](O)CO)C(O)=C1O,inactive,inactive,inactive,inactive,inactive,–,–,–,–,–
NC(=O)N/N=C/c1ccc([N+](=O)[O-])o1,inactive,inactive,inactive,inactive,48.6 µM (active),–,–,–,–,–
Nc1ccc(S(=O)(=O)NC(=O)c2ccccc2)cc1,inactive,inactive,inactive,inactive,inactive,–,–,–,–,–
